For orientation: inhibition means the change of the read-out against control, counted positive when it falls.

Drawing on PubChem BioAssay, this text covers growth inhibition, inhibition and outcome for 19 compounds.

Where “and” joins values, the source holds several entries; their conditions need not be identical. Equal values may be shown once. For some assays here: Measured potencies and affinities stand elsewhere. Some structures have more than one record in an assay (separate samples or runs), and their calls can disagree. Calls of active or inactive are those of the source. Unless noted, no rule for the calls is given here.

Test [1] is described as follows: antimalarial activity against Dd2 strain (AID 2302;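 active = growth inhibition above 50% at the single 2 µM test dose, taken to imply half-maximal potency below 2 µM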;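 also: 0% = DMSO untreated growth and 100% = chloroquine plus artemisinin killed control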). The settings on record: P. falciparum Dd2 in RBCs, LDH growth readout, 72 h; at 2 µM; stronger effect = higher value.
The nature of test [2]: HepG2 cytotoxicity, primary screen, cytotoxicity control for P. falciparum antimalarial project, cell-based, ATP luminescence (AID 2303;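 active = inhibition above 50%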;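 also: 0% = DMSO wells and 100% = digitonin-killed cells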). The settings on record: HepG2 viability, 24-48 h, at 10 µM, stronger effect = higher value.
Test [3] has as its target L-lactate dehydrogenase (Plasmodium falciparum (isolate CDC / Honduras)) (UniProt Q27743). Kind of test: PfLDH activity inhibition – cell lysate, 3D7 strain, counter-screen for P. falciparum growth inhibition project (AID 2304).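 Also: 0% = vehicle and 100% = reference inhibitor.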 The settings on record: P. falciparum 3D7 crude extract, LDH APAD/NBT absorbance; at 2 µM; stronger effect = higher value. Background: A counterscreen serves to expose hits that act by an unwanted route or on another target.

Test [4] is described as follows: inhibition of 3D7 malaria parasite growth – strain 3D7 (AID 2306).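 Also: 0% = DMSO wells and 100% = chloroquine plus artemisinin control wells.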 To be noted: P. falciparum 3D7 erythrocytic growth, LDH absorbance, 72 h; at 2 µM; stronger effect = higher value.
The target in test [5] is Calcium-dependent protein kinase 1 (Plasmodium falciparum (isolate 3D7)) (UniProt P62344). Kind of test: PfCDPK1 kinase inhibitors, biochemical, TCAMS library (AID 1159585; cut-off not given, nearly all actives have IC50 up to about 0.98 µM;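 also: inhibitors leave more ATP so luminescence rises with inhibition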). To be noted: recombinant PfCDPK1, Kinase-Glo ATP depletion luminescence.
Chain of Calcium-dependent protein kinase 1 (Plasmodium falciparum (isolate 3D7)) (P62344 whole entry, looked up): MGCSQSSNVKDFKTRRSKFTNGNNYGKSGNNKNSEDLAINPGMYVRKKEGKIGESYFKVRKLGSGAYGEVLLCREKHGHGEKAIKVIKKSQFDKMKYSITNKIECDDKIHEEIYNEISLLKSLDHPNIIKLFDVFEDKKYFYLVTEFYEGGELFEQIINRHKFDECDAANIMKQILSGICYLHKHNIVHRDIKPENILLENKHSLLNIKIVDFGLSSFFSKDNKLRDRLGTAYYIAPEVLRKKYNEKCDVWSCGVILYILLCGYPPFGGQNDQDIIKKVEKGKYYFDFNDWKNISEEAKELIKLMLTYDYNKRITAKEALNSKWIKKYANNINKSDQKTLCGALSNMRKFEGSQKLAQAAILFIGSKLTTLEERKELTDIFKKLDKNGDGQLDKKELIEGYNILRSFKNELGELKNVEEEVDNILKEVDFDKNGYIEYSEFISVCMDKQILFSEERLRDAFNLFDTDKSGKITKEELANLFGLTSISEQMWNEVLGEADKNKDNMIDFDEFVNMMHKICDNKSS
Test [6] addresses Plasmodium falciparum protein kinase 6 (PK6, PF3D7_1337100) (UniProt Q8IDW1). Kind of test: PfPK6 kinase inhibitors, biochemical, TCAMS library (AID 1159586). To be noted: recombinant PfPK6, Kinase-Glo ATP depletion luminescence.
For test [7], the target named is Protein kinase 7 (PK7), Plasmodium falciparum 3D7 (PF3D7_0213400) (UniProt Q7YTF7). Briefly: inhibition of Plasmodium PK7 catalytic activity – biochemical, TCAMS antimalarial set, Kinase-Glo luminescence (AID 1159587). The settings on record: recombinant PfPK7, Kinase-Glo ATP depletion luminescence. (Kinase-Glo measures the ATP left after a reaction by luminescence.)
Chain of Protein kinase 7 (PK7), Plasmodium falciparum 3D7 (PF3D7_0213400) (Q7YTF7 1-343): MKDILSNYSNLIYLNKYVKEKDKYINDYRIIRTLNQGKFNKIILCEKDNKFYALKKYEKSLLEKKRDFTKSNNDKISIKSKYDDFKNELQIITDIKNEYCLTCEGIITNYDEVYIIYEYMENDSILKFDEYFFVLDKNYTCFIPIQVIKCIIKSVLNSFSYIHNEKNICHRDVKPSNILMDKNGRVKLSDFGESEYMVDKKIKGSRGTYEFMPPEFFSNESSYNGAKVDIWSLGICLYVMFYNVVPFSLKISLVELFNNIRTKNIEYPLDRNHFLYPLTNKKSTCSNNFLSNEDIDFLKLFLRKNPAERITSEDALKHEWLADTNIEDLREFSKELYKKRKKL

Test [8] deals with Calcium-dependent protein kinase 4 (Plasmodium falciparum (isolate 3D7)) (UniProt Q8IBS5). Kind of test: PfCDPK4 kinase inhibitors, biochemical, TCAMS library (AID 1159588; cut-off not given, nearly all actives have IC50 up to about 0.91 µM). To be noted: recombinant PfCDPK4, Kinase-Glo ATP depletion luminescence.
Chain of Calcium-dependent protein kinase 4 (Plasmodium falciparum (isolate 3D7)) (Q8IBS5 whole entry, looked up): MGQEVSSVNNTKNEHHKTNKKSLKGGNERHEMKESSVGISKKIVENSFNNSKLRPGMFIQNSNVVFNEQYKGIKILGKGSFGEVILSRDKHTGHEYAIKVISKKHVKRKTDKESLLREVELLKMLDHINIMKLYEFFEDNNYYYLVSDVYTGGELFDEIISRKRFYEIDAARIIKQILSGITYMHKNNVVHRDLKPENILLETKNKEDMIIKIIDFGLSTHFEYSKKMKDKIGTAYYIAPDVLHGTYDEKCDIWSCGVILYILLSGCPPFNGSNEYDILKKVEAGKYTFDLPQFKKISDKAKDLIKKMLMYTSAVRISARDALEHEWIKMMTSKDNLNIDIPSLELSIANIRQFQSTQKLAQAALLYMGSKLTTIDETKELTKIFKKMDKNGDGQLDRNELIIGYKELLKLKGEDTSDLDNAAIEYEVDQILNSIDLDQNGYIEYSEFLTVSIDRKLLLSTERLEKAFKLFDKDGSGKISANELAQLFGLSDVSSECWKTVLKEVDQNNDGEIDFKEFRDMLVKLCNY

Chain of L-lactate dehydrogenase (Plasmodium falciparum (isolate CDC / Honduras)) (Q27743 whole entry, looked up): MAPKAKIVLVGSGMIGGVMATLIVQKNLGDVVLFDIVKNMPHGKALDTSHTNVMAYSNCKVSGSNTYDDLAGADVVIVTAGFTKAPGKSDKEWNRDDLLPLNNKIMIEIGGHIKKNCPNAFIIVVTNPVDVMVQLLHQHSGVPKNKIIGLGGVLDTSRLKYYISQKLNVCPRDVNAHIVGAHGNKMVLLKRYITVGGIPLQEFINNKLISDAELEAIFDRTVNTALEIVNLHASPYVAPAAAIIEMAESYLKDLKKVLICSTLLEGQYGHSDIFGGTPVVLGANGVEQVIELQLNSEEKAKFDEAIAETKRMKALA
Chain of Plasmodium falciparum protein kinase 6 (PK6, PF3D7_1337100) (Q8IDW1 1-305): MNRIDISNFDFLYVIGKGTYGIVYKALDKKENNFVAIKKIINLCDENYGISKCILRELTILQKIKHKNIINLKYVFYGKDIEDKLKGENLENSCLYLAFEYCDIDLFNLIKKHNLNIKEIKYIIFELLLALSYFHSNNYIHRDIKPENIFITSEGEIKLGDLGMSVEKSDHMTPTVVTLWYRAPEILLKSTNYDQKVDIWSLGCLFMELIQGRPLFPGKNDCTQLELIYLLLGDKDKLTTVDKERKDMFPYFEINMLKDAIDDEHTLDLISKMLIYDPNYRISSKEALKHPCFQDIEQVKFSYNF

For `N#Cc1c(Cl)cccc1Oc1ccc(S(=O)(=O)NC2CCC(CN3CCC(c4c[nH]c5ccccc45)CC3)CC2)cc1` (configuration not stated), the growth inhibition in test [1] is 36% (inactive) and 16% (inactive); in test [4], 101% (active) and 85% (active). The inhibition in test [2] was 31% (inactive) and 29% (inactive); in test [3] it was 3% (inactive) and -3% (inactive). In addition, the outcome in test [5], in test [6], in test [7] and in test [8] was inactive.

As for `CCN(CC)CCOC(=O)C(OC)(c1ccccc1)c1ccccc1`, the figures for the growth inhibition in test [1] and in test [4] were 6% (inactive) and 97% (active), respectively. Further, the inhibition was -4% (inactive) in test [2] and 2% (inactive) in test [3]. For the same compound, the result in test [5], in test [6], in test [7] and in test [8] was inactive.

Turning to `COc1ccccc1CNCC(O)c1cc(C(F)(F)F)ccc1C(F)(F)F` (configuration not stated), the growth inhibition in test [1] was 95% (active); in test [4], 101% (active). The results for the inhibition in test [2] and in test [3] were 10% (inactive) and 5% (inactive), respectively. Further, the result in test [5], in test [6], in test [7] and in test [8] was inactive.

For `O=C(/C=C/c1ccc(Cl)c(Cl)c1)NCc1ccc(CN2CCC(c3c[nH]c4ccccc34)CC2)cc1`, the growth inhibition is 86% (active) in test [1] and 101% (active) in test [4]. Moreover, the inhibition in test [2] is 59% (active); in test [3] it was -2% (inactive). Besides, the outcome in test [5], in test [6], in test [7] and in test [8] was inactive.

As for `Cc1[nH]c2ccccc2c1C1=CCN(C[C@H]2C[C@@H]2C(=O)c2ccccc2)CC1`, the growth inhibition in test [1] was 88% (active); in test [4] it was 95% (active). Further, the inhibition was 18% (inactive) in test [2] and -3% (inactive) in test [3]. The result in test [5], in test [6], in test [7] and in test [8] was inactive.

Turning to `S=C(NCC1CCCCC1)NC1CCC(CN2CCC(c3c[nH]c4ccccc34)CC2)CC1` (configuration not stated), the growth inhibition in test [1] is 10% (inactive); in test [4] it was 88% (active). In addition, the inhibition was 29% (inactive) in test [2] and 6% (inactive) in test [3]. For the same compound, the result in test [5], in test [6], in test [7] and in test [8] was inactive.

For `O=C(c1cc(C(=O)NCc2ccc(Cl)cc2)c(=O)n(Cc2ccc(Cl)cc2)c1)c1cc(F)ccc1O`, the growth inhibition in test [1] is 2% (inactive); in test [4] it was 93% (active). The inhibition was 7% (inactive) in test [2] and -2% (inactive) in test [3]. In addition, the result in test [5], in test [6], in test [7] and in test [8] was inactive.

Consider `Cc1cc2ccc(CNCCc3ccccc3Br)cc2nc1N`, for which the growth inhibition is 48% (inactive) in test [1] and 101% (active) in test [4]. Moreover, the inhibition is -1% (inactive) in test [2] and 1% (inactive) in test [3]. The outcome in test [5], in test [6], in test [7] and in test [8] was inactive.

For `COC(=O)c1sccc1NC(=S)NC1CCC(CN2CCC(c3c[nH]c4ccccc34)CC2)CC1` (configuration not stated), the growth inhibition in test [1] is 54% (active) and 49% (inactive); in test [4], 97% (active) and 100% (active). Moreover, the inhibition was 25% (inactive) and 34% (inactive) in test [2]; 0% (inactive) and -1% (inactive) in test [3]. Besides, the outcome in test [5], in test [6], in test [7] and in test [8] was inactive.

`OC1(c2ccc(Cl)c(C(F)(F)F)c2)CCN(CCOC2c3ccccc3CSc3ccc(Cl)cc32)CC1` (configuration not stated): the figures for the growth inhibition in test [1] and in test [4] were 58% (active) and 95% (active), respectively. For the same compound, the inhibition in test [2] is 3% (inactive); in test [3], 6% (inactive). Further, the result in test [5], in test [6], in test [7] and in test [8] was inactive.

As to `CCCCCSc1cc(O)c(C(CNC)C(C)C)cc1OC` (configuration not stated), the growth inhibition was 99% (active) in test [1] and 100% (active) in test [4]. The inhibition in test [2] was 5% (inactive); in test [3], -4% (inactive). Besides, the result in test [5], in test [6], in test [7] and in test [8] was inactive.

Regarding `O=C(C=Cc1cc([N+](=O)[O-])ccc1Cl)NC1CCC(CN2CCC(c3c[nH]c4ccccc34)CC2)CC1` (configuration not stated), the growth inhibition in test [1] is 94% (active); in test [4], 102% (active). Moreover, the inhibition in test [2] is 21% (inactive); in test [3], 1% (inactive). Moreover, the result in test [5], in test [6], in test [7] and in test [8] was inactive.

Regarding `O=C(/C=C/c1ccc(Cl)c(Cl)c1)N(Cc1ccccc1)C1CCC(CN2CCC(c3c[nH]c4ccccc34)CC2)CC1` (configuration not stated), the values for the growth inhibition in test [1] and in test [4] were 59% (active) and 101% (active), respectively. The inhibition in test [2] is 37% (inactive); in test [3], -6% (inactive). For the same compound, the result in test [5], in test [6], in test [7] and in test [8] was inactive.

As for `CC[C@H]1CN2CC[C@H]1C[C@H]2C(O)c1cc(OC)nc2ccccc12` (some centres not stated), the growth inhibition in test [1] is 98% (active); in test [4], 100% (active). Also, the inhibition in test [2] was -2% (inactive); in test [3], -1% (inactive). The result in test [5], in test [6], in test [7] and in test [8] was inactive.

Take `CNCC(O)c1cc(Cl)c(Cl)cc1C` (configuration not stated): the growth inhibition is 88% (active) in test [1] and 98% (active) in test [4]. Besides, the inhibition in test [2] is 0% (inactive); in test [3], 2% (inactive). In addition, the result in test [5], in test [6], in test [7] and in test [8] was inactive.

Take `S=C(NCCc1ccc(Cl)cc1)N1CCC(CN2CCC(c3c[nH]c4ccccc34)CC2)CC1`: the growth inhibition in test [1] is 7% (inactive); in test [4] it was 90% (active). In addition, the inhibition is 31% (inactive) in test [2] and 0% (inactive) in test [3]. Also, the result in test [5], in test [6], in test [7] and in test [8] was inactive.

Consider `Oc1ccccc1CNCC(O)c1cc(C(F)(F)F)cc(C(F)(F)F)c1` (configuration not stated), for which the growth inhibition is 100% (active) in test [1] and 99% (active) in test [4]. Further, the figures for the inhibition in test [2] and in test [3] were 15% (inactive) and 4% (inactive), respectively. Also, the outcome in test [5], in test [6], in test [7] and in test [8] was inactive.

Turning to `O=C(Nc1cc(C(F)(F)F)cc(C(F)(F)F)c1)N1CCC(CN2CCC(c3c[nH]c4ccccc34)CC2)CC1`, the growth inhibition in test [1] is 99% (active); in test [4], 100% (active). For the same compound, the inhibition was 42% (inactive) in test [2] and -1% (inactive) in test [3]. The result in test [5], in test [6], in test [7] and in test [8] was inactive.

In the case of `CC(C)c1ccc(C=CC(=O)NC2CCC(CN3CCC(c4c[nH]c5ccccc45)CC3)CC2)cc1` (configuration not stated), the growth inhibition in test [1] is 85% (active); in test [4] it was 101% (active). Moreover, the values for the inhibition in test [2] and in test [3] were 50% (active) and -3% (inactive), respectively. Also, the result in test [5], in test [6], in test [7] and in test [8] was inactive.
